# ± gives the standard deviation of the averaged measurements.
# Experiments:
# Assay in all cases: promoter activity interaction Z-score (Lux/OD deviation from empty-vector control); higher = stronger promoter induction by the compound
# [1] = tested on: E. coli BW25113 acrABp lux reporter
# Summary of the method: (§1)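 Four 1:2 dilutions of each compound were tested in biological duplicates on E. coli BW25113 carrying low-copy luxCDABE promoter reporters, either wild type or deleted for one of three genes. Cultures of 40 µl LB Lennox in 384-well plates were kept at 37°C and read for OD600 and luminescence every 30 min for 12 h. Integration windows were 0–8 h for wild type and 1–9 h for deletion strains, and wells under 10% of the median growth value were discarded. The score is a Z-transformed residual of growth-normalised luminescence relative to a control fit.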
# [2] = tested on: E. coli BW25113 micFp lux reporter
# Summary of the method: as §1
# [3] = tested on: E. coli BW25113 ompFp lux reporter
# Summary of the method: as §1
# [4] = tested on: E. coli BW25113 robp lux reporter
# Summary of the method: as §1
# [5] = tested on: E. coli BW25113 soxSp lux reporter
# Summary of the method: as §1
# [6] = tested on: E. coli BW25113 tolCp lux reporter
# Summary of the method: as §1
# [7] = 0.12 µg/ml, genetic background: wild type
# [8] = 0.12 µg/ml, genetic background: ΔmarA
# [9] = 0.12 µg/ml, genetic background: Δrob
# [10] = 0.12 µg/ml, genetic background: ΔsoxS
# [11] = 0.23 µg/ml, genetic background: wild type
# [12] = 0.23 µg/ml, genetic background: ΔmarA
# [13] = 0.23 µg/ml, genetic background: Δrob
# [14] = 0.23 µg/ml, genetic background: ΔsoxS
# [15] = 0.47 µg/ml, genetic background: wild type
# [16] = 0.47 µg/ml, genetic background: ΔmarA
# [17] = 0.47 µg/ml, genetic background: Δrob
# [18] = 0.47 µg/ml, genetic background: ΔsoxS
# [19] = 0.94 µg/ml, genetic background: ΔmarA
# [20] = 0.94 µg/ml, genetic background: Δrob
# [21] = 0.94 µg/ml, genetic background: wild type
# [22] = 0.011 µg/ml, genetic background: wild type
# [23] = 0.011 µg/ml, genetic background: ΔmarA
# [24] = 0.011 µg/ml, genetic background: Δrob
# [25] = 0.011 µg/ml, genetic background: ΔsoxS
# [26] = 0.022 µg/ml, genetic background: wild type
# [27] = 0.022 µg/ml, genetic background: ΔmarA
# [28] = 0.022 µg/ml, genetic background: Δrob
# [29] = 0.022 µg/ml, genetic background: ΔsoxS
# [30] = 0.044 µg/ml, genetic background: wild type
# [31] = 0.044 µg/ml, genetic background: ΔsoxS
smiles,measurement,setting,value
NC[C@H]1O[C@H](O[C@H]2[C@H](O)[C@@H](O[C@H]3O[C@H](CO)[C@@H](O)[C@H](N)[C@H]3O)[C@H](N)C[C@@H]2N)[C@H](N)C[C@@H]1O [Tobramycin],promoter activity interaction Z-score,[1]; [7],0.275 ± 0.78
same,promoter activity interaction Z-score,[1]; [8],-0.0864 ± 0.66
same,promoter activity interaction Z-score,[1]; [9],-0.374 ± 0.06
same,promoter activity interaction Z-score,[1]; [10],-0.499 ± 0.77
same,promoter activity interaction Z-score,[1]; [11],0.0585 ± 0.16
same,promoter activity interaction Z-score,[1]; [12],-1.02 ± 0.59
same,promoter activity interaction Z-score,[1]; [13],-0.281 ± 0.11
same,promoter activity interaction Z-score,[1]; [14],-0.243 ± 0.067
same,promoter activity interaction Z-score,[1]; [15],0.268 ± 0.32
same,promoter activity interaction Z-score,[1]; [16],0.0843 ± 0.8
same,promoter activity interaction Z-score,[1]; [17],0.184 ± 0.22
same,promoter activity interaction Z-score,[1]; [18],-0.000211 ± 0.53
same,promoter activity interaction Z-score,[2]; [7],0.116 ± 0.093
same,promoter activity interaction Z-score,[2]; [8],-0.103 ± 0.25
same,promoter activity interaction Z-score,[2]; [9],-0.119 ± 0.027
same,promoter activity interaction Z-score,[2]; [10],-0.254 ± 0.025
same,promoter activity interaction Z-score,[2]; [11],0.0087 ± 0.2
same,promoter activity interaction Z-score,[2]; [12],-0.183 ± 0.0032
same,promoter activity interaction Z-score,[2]; [13],-0.106 ± 0.21
same,promoter activity interaction Z-score,[2]; [14],0.447 ± 0.0099
same,promoter activity interaction Z-score,[2]; [15],0.395 ± 0.47
same,promoter activity interaction Z-score,[2]; [16],-0.0629 ± 0.026
same,promoter activity interaction Z-score,[2]; [17],-0.0597 ± 0.061
same,promoter activity interaction Z-score,[2]; [18],-0.0982 ± 0.012
same,promoter activity interaction Z-score,[2]; [19],-0.362
same,promoter activity interaction Z-score,[2]; [20],-0.382
same,promoter activity interaction Z-score,[3]; [7],-0.387 ± 0.068
same,promoter activity interaction Z-score,[3]; [8],-0.3 ± 0.42
same,promoter activity interaction Z-score,[3]; [9],-0.413 ± 0.19
same,promoter activity interaction Z-score,[3]; [10],-0.487 ± 0.17
same,promoter activity interaction Z-score,[3]; [11],-0.622 ± 0.16
same,promoter activity interaction Z-score,[3]; [12],-0.759 ± 0.15
same,promoter activity interaction Z-score,[3]; [13],-0.556 ± 0.035
same,promoter activity interaction Z-score,[3]; [14],-0.0491 ± 0.17
same,promoter activity interaction Z-score,[3]; [15],-0.491 ± 0.36
same,promoter activity interaction Z-score,[3]; [16],-0.148 ± 0.12
same,promoter activity interaction Z-score,[3]; [17],-0.134 ± 0.25
same,promoter activity interaction Z-score,[3]; [18],-0.273 ± 0.14
same,promoter activity interaction Z-score,[4]; [7],0.0204 ± 0.029
same,promoter activity interaction Z-score,[4]; [8],-0.389 ± 0.14
same,promoter activity interaction Z-score,[4]; [9],-0.392 ± 0.68
same,promoter activity interaction Z-score,[4]; [10],-0.688 ± 0.16
same,promoter activity interaction Z-score,[4]; [11],-0.193 ± 0.42
same,promoter activity interaction Z-score,[4]; [12],-0.587 ± 0.68
same,promoter activity interaction Z-score,[4]; [13],-0.421 ± 0.28
same,promoter activity interaction Z-score,[4]; [14],-0.277 ± 0.056
same,promoter activity interaction Z-score,[4]; [15],0.112 ± 0.36
same,promoter activity interaction Z-score,[4]; [16],0.0227 ± 0.29
same,promoter activity interaction Z-score,[4]; [17],-0.0785 ± 0.74
same,promoter activity interaction Z-score,[4]; [18],-0.163 ± 0.8
same,promoter activity interaction Z-score,[4]; [19],-0.438
same,promoter activity interaction Z-score,[5]; [7],-0.268 ± 0.23
same,promoter activity interaction Z-score,[5]; [8],-0.327 ± 0.091
same,promoter activity interaction Z-score,[5]; [9],-0.404 ± 0.1
same,promoter activity interaction Z-score,[5]; [10],-0.552 ± 0.76
same,promoter activity interaction Z-score,[5]; [11],-0.406 ± 0.046
same,promoter activity interaction Z-score,[5]; [12],-0.398 ± 0.089
same,promoter activity interaction Z-score,[5]; [13],-0.3823 ± 0.0022
same,promoter activity interaction Z-score,[5]; [14],-0.224 ± 0.31
same,promoter activity interaction Z-score,[5]; [15],-0.337 ± 0.16
same,promoter activity interaction Z-score,[5]; [16],-0.48 ± 0.096
same,promoter activity interaction Z-score,[5]; [17],-0.274 ± 0.22
same,promoter activity interaction Z-score,[5]; [18],-0.474 ± 0.4
same,promoter activity interaction Z-score,[5]; [21],-0.762
same,promoter activity interaction Z-score,[5]; [20],-0.904
same,promoter activity interaction Z-score,[6]; [7],-0.242 ± 0.84
same,promoter activity interaction Z-score,[6]; [8],-0.0707 ± 0.59
same,promoter activity interaction Z-score,[6]; [9],-0.601 ± 1.1
same,promoter activity interaction Z-score,[6]; [10],-1.14 ± 0.68
same,promoter activity interaction Z-score,[6]; [11],-0.456 ± 0.35
same,promoter activity interaction Z-score,[6]; [12],-1.13 ± 0.17
same,promoter activity interaction Z-score,[6]; [13],-0.0625 ± 1.8
same,promoter activity interaction Z-score,[6]; [14],0.772 ± 0.56
same,promoter activity interaction Z-score,[6]; [15],-0.509 ± 0.71
same,promoter activity interaction Z-score,[6]; [16],-0.277 ± 0.22
same,promoter activity interaction Z-score,[6]; [17],1.06 ± 1.1
same,promoter activity interaction Z-score,[6]; [18],0.0909 ± 0.58
same,promoter activity interaction Z-score,[6]; [21],-0.901 ± 0.46
same,promoter activity interaction Z-score,[6]; [19],-0.459
same,promoter activity interaction Z-score,[6]; [20],-0.895 ± 0.19
same,promoter activity interaction Z-score,"[6]; 0.94 µg/ml, genetic background: ΔsoxS",-0.128 ± 1
COc1c(N2C[C@@H]3CCCN[C@@H]3C2)c(F)cc2c(=O)c(C(=O)O)cn(C3CC3)c12 [Moxifloxacin],promoter activity interaction Z-score,[1]; [22],0.0749 ± 0.025
same,promoter activity interaction Z-score,[1]; [23],-0.567 ± 0.78
same,promoter activity interaction Z-score,[1]; [24],0.0419 ± 0.7
same,promoter activity interaction Z-score,[1]; [25],0.247 ± 0.25
same,promoter activity interaction Z-score,[1]; [26],0.793 ± 0.42
same,promoter activity interaction Z-score,[1]; [27],1.07 ± 0.44
same,promoter activity interaction Z-score,[1]; [28],0.898 ± 1.1
same,promoter activity interaction Z-score,[1]; [29],0.353 ± 0.12
same,promoter activity interaction Z-score,[1]; [30],3.94
same,promoter activity interaction Z-score,[1]; [31],2.12 ± 1.1
same,promoter activity interaction Z-score,[2]; [22],-0.2 ± 0.019
same,promoter activity interaction Z-score,[2]; [23],0.154 ± 0.019
same,promoter activity interaction Z-score,[2]; [24],0.0249 ± 0.077
same,promoter activity interaction Z-score,[2]; [25],-0.0364 ± 0.073
same,promoter activity interaction Z-score,[2]; [26],-0.17 ± 0.072
same,promoter activity interaction Z-score,[2]; [27],0.371 ± 0.036
same,promoter activity interaction Z-score,[2]; [28],0.129 ± 0.04
same,promoter activity interaction Z-score,[2]; [29],0.0515 ± 0.087
same,promoter activity interaction Z-score,[2]; [30],-0.648 ± 0.45
same,promoter activity interaction Z-score,[2]; [31],-0.721 ± 0.42
same,promoter activity interaction Z-score,[3]; [22],0.138 ± 0.022
same,promoter activity interaction Z-score,[3]; [23],-0.0717 ± 0.18
same,promoter activity interaction Z-score,[3]; [24],0.0886 ± 0.25
same,promoter activity interaction Z-score,[3]; [25],0.123 ± 0.17
same,promoter activity interaction Z-score,[3]; [26],0.271 ± 0.48
same,promoter activity interaction Z-score,[3]; [27],0.695 ± 0.25
same,promoter activity interaction Z-score,[3]; [28],0.555 ± 0.53
same,promoter activity interaction Z-score,[3]; [29],0.184 ± 0.35
same,promoter activity interaction Z-score,[3]; [30],-0.0419 ± 2.9
same,promoter activity interaction Z-score,[4]; [22],1.08 ± 0.33
